Reference: PubChem BioAssay (NCATS)
Records with an inconclusive call do not appear. Where a call stands in place of a potency, no number is given. A number with no mark means an inactive call. The source made the active and inactive calls. Calls follow the shape of the dose curve; as a rule, active = well fitted curve in the direction sought with a large enough effect; inconclusive = small, poorly fitted or top-dose-only effect, or another doubt; inactive = no such curve, though single readings can be large; an effect the other way counts as inactive or inconclusive.

Assays:
[1] = target: Rap guanine nucleotide exchange factor 3 (Homo sapiens) (UniProt O95398); assay: Confirmatory qHTS for antagonist of cAMP-regulated guanine nucleotide exchange factor 3 (EPAC1) (AID 1645880); also: nearly all actives have a fitted effect of over 55% in size; also: potency is read from the fitted curve at half-maximal effect
How it was run: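 Nucleotide exchange uses 100 nM EPAC1, 250 nM RAP1B-BODIPY-GDP and 50 uM GDP, with compounds in a concentration-titration series. After 5 min at room temperature, fluorescence (480 nm ex/540 nm em) is read every 5 min for 30 min. Data are normalized to control ATA and DMSO.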

[2] = target: Rap guanine nucleotide exchange factor 3 (Homo sapiens) (UniProt O95398); assay: Confirmatory qHTS for agonist of cAMP-regulated guanine nucleotide exchange factor 3 (EPAC1) (AID 1645881); also: nearly all actives have a fitted effect of over 75% in size; also: potency is read from the fitted curve at half-maximal effect;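 as to activation: EPAC1 catalysed release of BODIPY-GDP from Rap1B seen as fluorescence loss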
[3] = target: Rap guanine nucleotide exchange factor 4 (Homo sapiens) (UniProt Q8WZA2); assay: Confirmatory qHTS for agonist of cAMP-regulated guanine nucleotide exchange factor 4 (EPAC2) (AID 1645884);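 also: nucleotide exchange releases bodipy-GDP from Rap1 and this lowers its fluorescence; nearly all actives have a fitted effect of over 65% in size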; also: potency is read from the fitted curve at half-maximal effect
[4] = target: Rap guanine nucleotide exchange factor 4 (Homo sapiens) (UniProt Q8WZA2); assay: Confirmatory qHTS for antagonist of cAMP-regulated guanine nucleotide exchange factor 4 (EPAC2) (AID 1645885); also: nearly all actives have a fitted effect of over 25% in size; also: potency is read from the fitted curve at half-maximal effect
[5] = target: Rap guanine nucleotide exchange factor 3 (Homo sapiens) (UniProt O95398); assay: Counterscreen qHTS for antagonist of cAMP-regulated guanine nucleotide exchange factor 3 (EPAC1) (AID 1645888);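 also: fluorescence loss as bound BODIPY-GDP is released from Rap1B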
How it was run: (§1)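 Rap1B-BODIPY-GDP 250 nM + GDP 50 uM; cpds 7-pt, final 9.74 nM–152 uM (activator mode) or from 7.32 nM upwards (inhibitor mode); RT; FI 480/540 nm at 5 and 30 min, then ± cAMP, reread.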

[6] = target: Rap guanine nucleotide exchange factor 3 (Homo sapiens) (UniProt O95398); assay: Counterscreen qHTS for agonist of cAMP-regulated guanine nucleotide exchange factor 3 (EPAC1) (AID 1645889); also: nearly all actives have a fitted effect of over 40% in size; also: potency is read from the fitted curve at half-maximal effect
How it was run: as §1

Chain of Rap guanine nucleotide exchange factor 4 (Homo sapiens) (Q8WZA2 whole entry, looked up): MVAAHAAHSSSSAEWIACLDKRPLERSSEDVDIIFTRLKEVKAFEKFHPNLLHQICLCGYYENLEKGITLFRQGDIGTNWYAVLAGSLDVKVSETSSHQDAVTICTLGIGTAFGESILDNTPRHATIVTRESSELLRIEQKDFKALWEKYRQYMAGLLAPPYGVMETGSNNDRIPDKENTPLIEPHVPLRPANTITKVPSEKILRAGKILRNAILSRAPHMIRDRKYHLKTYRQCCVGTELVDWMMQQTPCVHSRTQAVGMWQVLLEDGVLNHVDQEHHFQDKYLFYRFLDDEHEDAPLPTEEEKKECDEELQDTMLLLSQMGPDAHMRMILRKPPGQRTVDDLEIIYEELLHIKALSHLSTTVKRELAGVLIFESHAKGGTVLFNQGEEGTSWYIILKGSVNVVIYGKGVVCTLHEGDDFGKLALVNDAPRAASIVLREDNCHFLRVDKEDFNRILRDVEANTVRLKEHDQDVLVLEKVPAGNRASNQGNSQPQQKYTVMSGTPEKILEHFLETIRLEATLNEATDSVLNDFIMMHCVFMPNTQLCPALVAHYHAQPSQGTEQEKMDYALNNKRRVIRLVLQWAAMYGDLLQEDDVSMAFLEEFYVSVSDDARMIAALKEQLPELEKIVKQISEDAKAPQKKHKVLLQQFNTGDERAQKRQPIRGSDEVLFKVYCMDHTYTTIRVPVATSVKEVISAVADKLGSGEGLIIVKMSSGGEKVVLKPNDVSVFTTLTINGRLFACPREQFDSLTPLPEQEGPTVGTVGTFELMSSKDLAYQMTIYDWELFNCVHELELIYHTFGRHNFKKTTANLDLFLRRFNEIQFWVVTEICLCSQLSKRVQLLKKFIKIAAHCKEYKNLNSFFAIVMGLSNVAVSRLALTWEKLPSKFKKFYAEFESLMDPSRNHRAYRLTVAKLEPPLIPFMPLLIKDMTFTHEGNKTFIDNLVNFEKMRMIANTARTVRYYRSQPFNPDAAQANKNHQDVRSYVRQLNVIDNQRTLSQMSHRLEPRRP
Chain of Rap guanine nucleotide exchange factor 3 (Homo sapiens) (O95398 whole entry, looked up): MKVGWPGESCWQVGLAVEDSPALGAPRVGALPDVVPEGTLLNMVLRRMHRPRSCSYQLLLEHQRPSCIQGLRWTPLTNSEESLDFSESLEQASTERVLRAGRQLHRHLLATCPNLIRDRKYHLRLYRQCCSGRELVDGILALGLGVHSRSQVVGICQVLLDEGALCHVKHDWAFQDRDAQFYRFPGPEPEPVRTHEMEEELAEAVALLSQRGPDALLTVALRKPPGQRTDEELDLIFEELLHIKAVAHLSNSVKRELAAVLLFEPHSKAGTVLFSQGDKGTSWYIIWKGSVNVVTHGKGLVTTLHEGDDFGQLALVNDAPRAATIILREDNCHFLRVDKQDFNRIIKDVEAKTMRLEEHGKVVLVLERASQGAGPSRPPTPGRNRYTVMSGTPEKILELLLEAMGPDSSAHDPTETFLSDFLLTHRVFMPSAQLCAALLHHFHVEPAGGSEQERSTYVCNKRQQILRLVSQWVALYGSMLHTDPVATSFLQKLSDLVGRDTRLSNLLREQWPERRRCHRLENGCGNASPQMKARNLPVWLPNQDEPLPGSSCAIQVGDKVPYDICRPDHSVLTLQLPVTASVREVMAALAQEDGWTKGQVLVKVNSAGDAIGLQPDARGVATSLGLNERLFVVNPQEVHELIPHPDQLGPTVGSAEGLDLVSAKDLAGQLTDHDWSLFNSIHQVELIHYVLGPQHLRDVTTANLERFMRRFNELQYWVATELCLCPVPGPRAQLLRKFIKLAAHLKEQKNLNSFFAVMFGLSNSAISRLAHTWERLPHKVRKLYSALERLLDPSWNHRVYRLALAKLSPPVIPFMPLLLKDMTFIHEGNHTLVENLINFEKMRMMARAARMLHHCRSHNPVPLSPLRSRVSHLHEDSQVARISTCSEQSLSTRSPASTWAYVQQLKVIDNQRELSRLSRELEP

## S=C(NCCCN1CCOCC1)Nc1cccc(-c2nnc3n2CCCCC3)c1
[1]
  Potency: inactive
[2]
  Potency: inactive
[3]
  Potency: inactive
[4]
  Potency: inactive
[5]
  Potency: inactive
[6]
  Potency: inactive

## O=C(CSc1nnc(CCc2ccccc2)n1-c1ccc(Cl)cc1)NCc1ccccc1
[1]
  Potency: inactive
[2]
  Potency: inactive
[3]
  Potency: inactive
[4]
  Potency: inactive
[5]
  Potency: inactive
[6]
  Potency: inactive

## Cc1nn(CCc2nn[nH]n2)c2nc(-c3ccc(C4CCCCC4)cc3)cc(C(F)(F)F)c12
[1]
  Potency: 21.3 µM (active)
[2]
  Potency: inactive
[3]
  Potency: inactive
[4]
  Potency: inactive
[5]
  Potency: inactive
[6]
  Potency: inactive

## O=C(O)C(c1ccccc1)N1C(=O)/C(=C\c2ccc(-c3ccccc3Cl)o2)SC1=S (centres undefined)
[1]
  Potency: inactive
[2]
  Potency: inactive
[3]
  Potency: inactive
[4]
  Potency: inactive
[5]
  Potency: inactive
[6]
  Potency: inactive

## OC1C2CN3CCN(C2)CC1(Cc1ccccc1)C3 (centres undefined)
[1]
  Potency: inactive
[2]
  Potency: inactive
[3]
  activation: 3.83% [at 17.1 µM, percent relative to cAMP agonist control]
[4]
  Potency: inactive
[5]
  activity change, negative = inhibition: -12.7% [at 30.8 µM]
[6]
  activation: 28.2% [at 30.8 µM]

## COc1cccc2c(N/N=C/c3ccco3)cc(C)nc12
[1]
  Potency: inactive
[2]
  Potency: inactive
[3]
  Potency: inactive
[4]
  Potency: inactive
[5]
  Potency: inactive
[6]
  Potency: inactive

## COc1ccc(CCNC(=O)CSc2nc(N)c(C#N)c(-c3cccs3)c2C#N)cc1OC
[1]
  Potency: inactive
[2]
  Potency: inactive
[3]
  activation: 3.67% [at 17.1 µM, percent relative to cAMP agonist control]
[4]
  Potency: inactive
[5]
  activity change, negative = inhibition: -17% [at 30.8 µM]
[6]
  activation: 20.5% [at 30.8 µM]

## O=C(COc1ccc2ccccc2c1)Nc1cccc(C(=O)Nc2ccccc2C(=O)O)c1
[1]
  Potency: 33.8 µM (active)
[2]
  Potency: inactive
[3]
  Potency: inactive
[4]
  Potency: 47.8 µM (active)
[5]
  Potency: inactive
[6]
  Potency: inactive

## O=C(Cc1ccccc1)NCC(=O)N1CCC1
[1]
  Potency: inactive
[2]
  Potency: inactive
[3]
  Potency: inactive
[4]
  Potency: inactive
[5]
  Potency: inactive
[6]
  Potency: inactive

## O=C(NCCOc1ccccc1-c1ccccc1)c1ccco1
[1]
  Potency: inactive
[2]
  Potency: inactive
[3]
  activation: 6.96% [at 17.1 µM, percent relative to cAMP agonist control]
[4]
  Potency: inactive
[5]
  activity change, negative = inhibition: -5.39% [at 30.8 µM]
[6]
  activation: 12.2% [at 30.8 µM]

## Cn1c(=O)c2nc(SCC(=O)Nc3ccc(Cl)c(Cl)c3)n(C)c2n(C)c1=O
[1]
  Potency: inactive
[2]
  Potency: inactive
[3]
  Potency: inactive
[4]
  outcome: inactive [at 12.7 µM]
[5]
  Potency: inactive
[6]
  Potency: inactive

## O=c1c2sccc2nc(SCc2cc(=O)n3cc(Cl)ccc3n2)n1Cc1ccccn1
[1]
  Potency: inactive
[2]
  Potency: inactive
[3]
  Potency: inactive
[4]
  Potency: inactive
[5]
  Potency: inactive
[6]
  Potency: inactive

## CCOc1cc(/C=C2\C(=N)N3N=C(S(=O)(=O)CC)SC3=NC2=O)ccc1OC(=O)c1ccco1
[1]
  Potency: 30.1 µM (active)
[2]
  Potency: inactive
[3]
  Potency: inactive
[4]
  Potency: inactive
[5]
  Potency: inactive
[6]
  Potency: inactive

## Cc1cc2ccccn2c1C(=O)c1ccccc1F
[1]
  Potency: inactive
[2]
  Potency: inactive
[3]
  activation: 3.67% [at 17.1 µM, percent relative to cAMP agonist control]
[4]
  Potency: inactive
[5]
  activity change, negative = inhibition: -3.01% [at 30.8 µM]
[6]
  activation: 21.5% [at 30.8 µM]

## O=C1c2ccccc2S(=O)(=O)c2cc(N3CCC4(CC3)OCCO4)ccc21
[1]
  Potency: inactive
[2]
  Potency: inactive
[3]
  Potency: inactive
[4]
  Potency: 84.9 µM (active)
[5]
  Potency: inactive
[6]
  Potency: 14.1 µM (active)

## Cc1ccc(F)c(NC(=O)/C(C#N)=C(\O)c2ccc(C(C)(C)C)cc2)c1
[1]
  Potency: 8.91 µM (active)
[2]
  Potency: inactive
[3]
  activation: -11.9% [at 17.1 µM, percent relative to cAMP agonist control]
[4]
  Potency: inactive
[5]
  activity change, negative = inhibition: 8.44% [at 30.8 µM]
[6]
  activation: 14.8% [at 30.8 µM]

## Cc1nc2c(C(=O)NCCC(C)C)c[nH]n2c(=O)c1Cl
[1]
  Potency: inactive
[2]
  Potency: inactive
[3]
  Potency: inactive
[4]
  Potency: 84.9 µM (active)
[5]
  Potency: inactive
[6]
  Potency: inactive

## c1ccc2c(c1)oc1c(-c3ccc4nccn4c3)cccc12
[1]
  Potency: inactive
[2]
  Potency: inactive
[3]
  activation: 0% [at 17.1 µM, percent relative to cAMP agonist control]
[4]
  Potency: inactive
[5]
  activity change, negative = inhibition: -16.8% [at 30.8 µM]
[6]
  activation: 14.4% [at 30.8 µM]

## CC(OC(=O)CN1C(=O)COc2ccccc21)C(=O)NCc1ccc(F)cc1 (centres undefined)
[1]
  Potency: inactive
[2]
  Potency: inactive
[3]
  Potency: inactive
[4]
  Potency: inactive
[5]
  Potency: inactive
[6]
  Potency: inactive

## O=C(Nc1ccc(F)cc1F)C1CCN(c2ncccn2)CC1
[1]
  Potency: inactive
[2]
  Potency: inactive
[3]
  Potency: inactive
[4]
  Potency: inactive
[5]
  Potency: inactive
[6]
  Potency: inactive

## CCOC(=O)c1cc2n(c1N)-c1ccccc1C2=O
[1]
  Potency: inactive
[2]
  Potency: 100 µM (active)
[3]
  Potency: 100 µM (active)
[4]
  Potency: 23.9 µM (active)
[5]
  Potency: inactive
[6]
  Potency: 31.6 µM (active)

## Nc1[nH]c(C(=O)c2ccccc2)c(-c2ccccc2C(F)(F)F)c1C(=O)NCCc1cccs1
[1]
  Potency: inactive
[2]
  Potency: inactive
[3]
  Potency: inactive
[4]
  Potency: inactive
[5]
  Potency: inactive
[6]
  Potency: inactive

## COc1ccccc1OCC(=O)Nc1cccc(S(=O)(=O)NC2=NCCCCC2)c1
[1]
  Potency: inactive
[2]
  Potency: inactive
[3]
  Potency: inactive
[4]
  Potency: inactive
[5]
  Potency: inactive
[6]
  Potency: inactive

## O=C(Cc1ccccc1)O/N=C1\CCCc2ccccc21
[1]
  Potency: inactive
[2]
  Potency: inactive
[3]
  Potency: inactive
[4]
  Potency: inactive
[5]
  Potency: inactive
[6]
  Potency: inactive

## N#Cc1c(-c2ccccc2)nc(SCc2cccc(C(F)(F)F)c2)[nH]c1=O
[1]
  Potency: 26.9 µM (active)
[2]
  Potency: inactive
[3]
  Potency: inactive
[4]
  Potency: 75.7 µM (active)
[5]
  Potency: inactive
[6]
  Potency: inactive

## CCN(CC)c1nc(C#N)cc(-c2ccc(OC)cc2)n1
[1]
  Potency: inactive
[2]
  Potency: inactive
[3]
  Potency: inactive
[4]
  Potency: inactive
[5]
  Potency: inactive
[6]
  Potency: inactive

## CCc1cccc2cc3c(N)c(C(=O)Nc4ccc(S(=O)(=O)N5CCCC5)cc4)sc3nc12
[1]
  Potency: 75.7 µM (active)
[2]
  Potency: inactive
[3]
  Potency: inactive
[4]
  Potency: 67.5 µM (active)
[5]
  Potency: inactive
[6]
  Potency: inactive

## O=C(O)CCN1C(=O)/C(=C\c2cccc(Oc3ccccc3)c2)SC1=S
[1]
  Potency: 26.9 µM (active)
[2]
  Potency: inactive
[3]
  Potency: inactive
[4]
  Potency: 21.3 µM (active)
[5]
  Potency: inactive
[6]
  Potency: inactive

## O=C(O)c1cccc(N/N=C/c2cc(Br)cc(Br)c2O)c1
[1]
  Potency: 75.7 µM (active)
[2]
  Potency: inactive
[3]
  Potency: inactive
[4]
  Potency: 67.5 µM (active)
[5]
  Potency: inactive
[6]
  Potency: inactive

## C=CCOc1ccc(/C=C2\SC(=S)N(NS(=O)(=O)c3ccccc3)C2=O)cc1
[1]
  Potency: 47.8 µM (active)
[2]
  Potency: inactive
[3]
  Potency: inactive
[4]
  Potency: 42.6 µM (active)
[5]
  Potency: inactive
[6]
  Potency: inactive

## COc1ccc(C(C)=NNc2ccc([N+](=O)[O-])cc2S(=O)(=O)Nc2ccccc2C(=O)O)c(OC)c1
[1]
  Potency: 37.9 µM (active)
[2]
  Potency: inactive
[3]
  Potency: inactive
[4]
  Potency: 75.7 µM (active)
[5]
  Potency: inactive
[6]
  Potency: inactive

## CC(C)CNc1cc(Cl)c(S(=O)(=O)NCC(C)C)cc1C(=O)O
[1]
  Potency: inactive
[2]
  Potency: inactive
[3]
  activation: 1.7% [at 17.1 µM, percent relative to cAMP agonist control]
[4]
  Potency: inactive
[5]
  activity change, negative = inhibition: 8.12% [at 30.8 µM]
[6]
  activation: -0.574% [at 30.8 µM]

## O=C(c1ccccc1[N+](=O)[O-])N1CCN(c2ccc(N3CCOCC3)nn2)CC1
[1]
  Potency: inactive
[2]
  Potency: inactive
[3]
  Potency: inactive
[4]
  Potency: inactive
[5]
  Potency: inactive
[6]
  Potency: inactive

## Cc1cn([C@H]2C[C@H](O)[C@@H](CCC(=O)NCc3ccc4c(c3)OCO4)O2)c(=O)[nH]c1=O
[1]
  Potency: inactive
[2]
  Potency: inactive
[3]
  Potency: inactive
[4]
  Potency: inactive
[5]
  Potency: inactive
[6]
  Potency: inactive

## Cc1ccc(NC(=O)c2ccc(CN3CC(=O)N4CCCCC4C3=O)cc2)c(C)c1 (centres undefined)
[1]
  Potency: inactive
[2]
  Potency: inactive
[3]
  Potency: inactive
[4]
  Potency: inactive
[5]
  Potency: inactive
[6]
  Potency: inactive

## CC(=O)c1ccc(N2CCN(C(=O)C3CCCN(S(=O)(=O)c4c(C)[nH]c(=O)[nH]c4=O)C3)CC2)cc1 (centres undefined)
[1]
  Potency: inactive
[2]
  Potency: inactive
[3]
  Potency: inactive
[4]
  Potency: inactive
[5]
  Potency: inactive
[6]
  Potency: inactive

## C=CCN(CC=C)Cc1cc(=O)oc2ccc3ccccc3c12
[1]
  Potency: inactive
[2]
  Potency: inactive
[3]
  activation: -1.79% [at 17.1 µM, percent relative to cAMP agonist control]
[4]
  Potency: inactive
[5]
  activity change, negative = inhibition: -12.3% [at 30.8 µM]
[6]
  activation: 4.33% [at 30.8 µM]

## Cc1ccc(S(=O)(=O)N2[C@@H](c3ccc(Cl)cc3)C(C(=O)O)=CC[C@H]2c2ccc(Cl)c(Cl)c2)cc1
[1]
  Potency: 75.7 µM (active)
[2]
  Potency: inactive
[3]
  Potency: inactive
[4]
  Potency: 47.8 µM (active)
[5]
  Potency: inactive
[6]
  Potency: inactive

## Cc1cccc(-c2nc(SCC(=O)Nc3cccc(C(F)(F)F)c3)n3[nH]c(=O)cc3n2)c1
[1]
  Potency: 84.9 µM (active)
[2]
  Potency: inactive
[3]
  Potency: inactive
[4]
  Potency: inactive
[5]
  Potency: inactive
[6]
  Potency: inactive
